# Screening results from PubChem.
# N370S GC: inhibitors or activators of N370S glucocerebrosidase for Gaucher disease; actives 0.092% (n = 330,000); Potency, µM (series often up to 59.4 µM), for inactives: top-dose activity change, negative = inhibition, hits mostly inhibitors; N370S GC spleen homogenate, 4MU-glucoside fluorescence;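 also: potency is read from the fitted curve at half-maximal effect; 0% = full enzyme activity and -100% = no enzyme basal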
# TSHR antag: antagonists of human thyroid stimulating hormone receptor; TSHR-expressing cells, TSH-stimulated cAMP HTRF, 2 h; active compounds read low; activity change, negative = inhibition, % at 11.5 µM; actives 0.2% (n = 330,000); AID 504810;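 active = activity change below a set negative limit, meaning inhibition stronger than a set level, cut at about -70% in these data; inconclusive = activity change between two set negative limits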; also: % is scaled to controls: 0 for no effect and ±100 for the full control effect
# Target sequence (P16473 whole entry, looked up): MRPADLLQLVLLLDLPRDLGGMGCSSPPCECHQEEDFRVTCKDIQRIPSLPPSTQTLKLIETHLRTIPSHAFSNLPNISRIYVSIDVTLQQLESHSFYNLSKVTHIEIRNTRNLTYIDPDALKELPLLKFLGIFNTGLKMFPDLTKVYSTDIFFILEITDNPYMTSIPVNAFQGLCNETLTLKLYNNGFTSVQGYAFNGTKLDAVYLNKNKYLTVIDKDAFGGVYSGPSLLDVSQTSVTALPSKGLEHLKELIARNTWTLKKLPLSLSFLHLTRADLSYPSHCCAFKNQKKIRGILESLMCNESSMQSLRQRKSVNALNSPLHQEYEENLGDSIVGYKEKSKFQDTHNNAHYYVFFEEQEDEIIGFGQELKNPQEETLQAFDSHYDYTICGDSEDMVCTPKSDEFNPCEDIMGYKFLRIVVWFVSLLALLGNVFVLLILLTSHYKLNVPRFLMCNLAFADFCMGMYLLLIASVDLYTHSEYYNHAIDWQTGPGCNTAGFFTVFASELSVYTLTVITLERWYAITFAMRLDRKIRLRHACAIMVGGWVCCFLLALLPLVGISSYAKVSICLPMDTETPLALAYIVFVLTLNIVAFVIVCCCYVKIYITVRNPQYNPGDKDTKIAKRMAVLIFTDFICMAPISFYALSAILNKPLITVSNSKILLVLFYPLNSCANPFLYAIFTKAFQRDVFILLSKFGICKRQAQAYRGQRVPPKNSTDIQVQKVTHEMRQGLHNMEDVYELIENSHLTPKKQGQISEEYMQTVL
#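 Competitive HTRF cAMP read-out (cryptate anti-cAMP antibody, cAMP-d2; 30 min, room temperature) in freshly harvested TSHR cells. Compounds added before TSH at EC80 (4nM final), followed by 2 hours' incubation at 37 deg C.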
# GLS inh: inhibitors of human glutaminase (GLS) | O94925 | actives 0.21% (n = 410,000) | GLS enzymatic activity, qHTS titration | Potency, µM (series often up to 45.5 µM), inactives show top-dose activity change, negative = inhibition, most hits filed as inhibitors | AID 624170; also: potency is read from the fitted curve at half-maximal effect; % is scaled to controls: 0 for no effect and ±100 for the full control effect
#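 Compounds were pin-transferred onto hKGA, after which L-glutamine (1 mM solution) and a detection mix of glutamate oxidase, HRP and Amplex Red were added. Initial and 30 min RT fluorescence reads were collected.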
# BRCA1 expr up: increases BRCA1 expression; MCF7-BRCA1-FFLuc reporter, luminescence, 48 h; response scale: scaled: vehicle 0%, 10 µM genistein 100%; Potency, µM (highest dose often 46.1 µM), without a hit: at the highest dose activation, actives largely listed as activators; actives 1.1% (n = 380,000); also: potency is read from the fitted curve at half-maximal effect; nearly all actives have a fitted effect of over 80% in size
#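 MCF7 cells carrying a BRCA1-firefly luciferase reporter (2000 cells/well, phenol-red free MEM) were attached for 2 h at 37 °C, then given compounds for 48 h. Luminescence was read 15 min after luciferase reagent; activity normalized to genistein (10 microM) and DMSO.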
# TCR activator: activates T cell receptor signaling; AID 504894; Potency, µM (top dose mostly 9.22 µM), inactives show top-dose activation of IL-2 secretion, most hits filed as activators; primary human leukocytes, anti-CD3, IL-2 HTRF, 48 h; 330,000 tested, under 10 active; also: % of control where 0% means no effect
#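 Human primary leukocytes + a-CD3 beads + cpd, 48 hr; IL-2 in supernatant by HTRF (ex 320nm / em 665nm). No co-stimulatory signal supplied.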
# p53 reactivation: mutant p53 re-activation in reporter cells. H1299 p53-A138V BP100-luciferase reporter, luminescence, 24 h. Potency, µM (highest dose often 92.2 µM), inactives show at the top dose activity change, positive = activation, hits mostly activators. actives 0.063% (n = 320,000). AID 504706; also: potency is read from the fitted curve at half-maximal effect; % of control where 0% means no effect; nearly all actives have a fitted effect of over 45% in size
#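 p53-null H1299 cells stably carrying temperature-sensitive p53-A138V and a BP100-luciferase reporter were pinned with compounds (4-point, 1:5 series) and held 24 hrs at 37 deg C. Luminescence was read 10 min after detection reagent.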
# Active calls of the source: *; ? = inconclusive; / = not tested or not shown; [ ] = remark or other dose. Rows were chosen to be rich in hits. Some 1.4% of all compounds tested hit in one or more screens of this group. Unless noted, calls follow the shape of the dose curve; as a rule, active = well fitted curve in the direction sought with a large enough effect; inconclusive = small, poorly fitted or top-dose-only effect, or another doubt; inactive = no such curve, though single readings can be large; an effect the other way counts as inactive or inconclusive.
SMILES,N370S GC,TSHR antag,GLS inh,BRCA1 expr up,TCR activator,p53 reactivation
Cn1c(SCc2ccccc2F)nnc1-c1ccccn1,18%,2,3%,11µM*,-6%,-2%
Cc1nc(C)c(/C(O)=C\c2nc3ccc([N+](=O)[O-])cc3oc2=O)o1,8%,0,11µM*,-4%,-4%,9%
O=C(O)c1ccc(/C=N/Nc2nc3ccccc3[nH]2)cc1,-8%,-7,5%,0%,1%,1%
Cc1ccc(C)c(NC(=O)N2CCCCCC2)c1,-4%,6,16%,24%,0%,20%
COc1cc2c(NC3CCN(C)CC3)nc(N3CCCN(C)CC3)nc2cc1OCCCCCN(C)C,/,/,/,-25%,/,/
CC(C)(CNC(=O)c1ccc(Br)o1)N1CCOCC1,7%,3,-7%,-4%,2%,11%
Cc1ccc(C)c(NC(=O)N2CCc3ccccc3C2)c1,0%,4,-1%,3.5µM*,5%,9%
CCCCC/C=C\C/C=C\C/C=C\CCCCCCC(=O)NCCCC(=O)O,-6%,/,/,/,/,/
COc1ccc(C(C)NC(=O)Nc2ccc(C(C)=O)cc2)cc1OC (stereo not drawn),-9%,5,-3%,11µM*,-7%,11%
COc1ccc(-c2noc(CSc3nnc(-c4ccc(Cl)cc4)n3C)n2)cc1OC,/,/,-9%,4%,/,/
CC(OC(=O)CNC(=O)c1ccccc1F)C(=O)Nc1nc(-c2ccccc2)cs1 (stereo not drawn),-10%,13,-7%,6.3µM*,7%[46.1 µM],?
COc1cccc(CNC(=O)CCn2nc(C)c3c(C)n(-c4ccccc4)nc3c2=O)c1,/,/,-6%,/,/,/
CC1(C)S[C@@H]2[C@H](NC(=O)Cc3ccccc3)C(=O)N2[C@@H]1C(=O)O,/,/,13µM*,/,/,/
CC1Cc2cc(-c3csc(N)n3)ccc2O1 (stereo not drawn),3%,4,15%,3.2µM*,4%,/
Cc1ccccc1NC(=O)CSc1cn(CC(=O)N2CCCCCC2)c2ccccc12,/,/,2%,/,/,/
O=C(O)CCCC/C=C(\c1ccccc1)c1cccnc1,/,/,3%,/,/,/
COC(=O)[C@@H](C)NC(=O)c1ccc2oc(CCc3ccccc3)nc2c1,1%,-7,-8%,11µM*,9%,/
O=C(c1cc(-c2ccccc2)on1)N1CCN(C(=O)c2ccco2)CC1,-1%,-4,18%,44%,1%,19%
Cc1ccc(NC(=O)COc2ccc3c(c2)OCO3)c(Cl)c1,/,-1,1%,14µM*,0%,26%
Cc1cc(-c2ccc(S(=O)(=O)Nc3ccccc3F)s2)on1,/,/,13%,/,/,/
Cc1nc2c(ccc3nc(NC(=O)c4ccc5c(c4)OCCO5)sc32)s1,13%,-22,-30%,2.8µM*,18%,?
CCN(CC)c1ccc(N=Nc2ccc(S(=O)(=O)N(C)C)cc2)c(S(=O)(=O)NCC[n+]2ccccc2)c1,/,/,-7%,/,/,/
COc1cc(CC2COC(c3ccc(O)c(OC)c3)C2COC(C)=O)ccc1O (stereo not drawn),-6%,-3,11µM*,41%,6%,-3%
CSc1cccc(NC(=O)c2sc3nc4n(c(=O)c3c2C)CCC4)c1,-4%,14,1%,8.9µM*,-3%,22%
CCOC(=O)c1ccc(NC(=O)c2nn(CC)cc2Br)cc1,3%,-6,0%,?,-5%,21%
SMILES,N370S GC,TSHR antag,GLS inh,BRCA1 expr up,TCR activator,p53 reactivation
CCCCCCCCN(CCCCCCCC)c1ccc(/C=C/c2ccnc3ccccc23)cc1,/,/,/,-2%,/,/
CCOC(=O)CC(NC(=O)c1cc2cccc(OC)c2oc1=O)c1ccc(OC)cc1 (stereo not drawn),-2%,4,0%,13µM*,-4%,16%
O=C(Nc1ccc(NC(=O)C2CC2)cc1)c1ccco1,-7%,4,-15%,3.2µM*,0%,?
Nc1ncnc2c1nc(N1CCCCC1)n2[C@@H]1O[C@@H]2COP(=O)(O)O[C@H]2[C@H]1O,-15%,/,/,/,/,/
COC(=O)c1sc(-c2cccs2)cc1N,7%,0,5%,13µM*,3%,9%
CC(/C=N\NC(=O)c1cc(C)oc1C)=C\c1ccccc1,8%,-5,-2%,2µM*,6%[46.1 µM],?
c1cnc(SCCCOc2ccc3ccccc3c2)nc1,9%,-5,12%,11µM*,0%,?
N#C[C@H]1C[C@H]2C[C@@H]2N1C(=O)[C@@H](N)C12CC3CC(CC(O)(C3)C1)C2,/,/,-8%,/,/,/
Cc1cccc(NC(=O)c2ccc(OCC3CCCO3)cc2)c1C (stereo not drawn),4%,-6,3%,14µM*,-9%[46.1 µM],?
O=C(O)Cc1cccc(=O)c(O)c1C(=O)O,/,/,2.2µM*,-2%,9%,/
COC(=O)c1cnc(SCC(=O)c2ccccc2)n1C,0%,-3,-7%,?,2%,11%
Cc1scc(C(=O)N/N=C/c2ccc(Cl)s2)c1C,-9%,-2,-1%,7.1µM*,0%[46.1 µM],?
CC(=O)C(/C=N/c1cc(-c2ccc(C)cc2)nn1-c1ccccc1)=C(\C)O,22%,16,1%,4µM*,0%[46.1 µM],?
OC[C@@H]1OC(O)[C@@H](O)[C@H](O)[C@@H]1O (stereo partly drawn),-12%,/,/,/,/,/
COC(=O)C1=C(C(=O)OC)[C@@H]2Nc3ccccc3[C@@]23C[C@@H](C(=O)OC)N(S(=O)(=O)c2cccs2)C3=N1,10%[12.8 µM],/,/,/,/,/
O=c1[nH]c(-c2ccccc2)nc2sc(-c3ccccc3)cc12,14%,6,-13%,-18%,-13%,14%
CC(/C=C/c1ccc2c(c1)OCO2)=N\NC(=O)c1cccc([N+](=O)[O-])c1,7%,31,19%,-44%,/,-3%
CS(=O)(=O)c1ccc(C(=O)OCC(=O)NC23CC4CC(CC(C4)C2)C3)cc1[N+](=O)[O-],15%,-76*,2%,-75%,0%[46.1 µM],7%
O=C1/C(=C\c2cc([N+](=O)[O-])ccc2O)SC(=S)N1Cc1ccc(Cl)cc1,-5%,-83*,1%,-39%,10%,-3%
O=C(Nc1ccc([N+](=O)[O-])cc1Cl)c1cc(Cl)ccc1O,-28%,-91*,-1%,21%,-2%,-8%
COc1ccc(NC(=O)c2sc3nc4c(c(-c5ccc(OC)cc5)c3c2N)C(=O)CC(C)(C)C4)cc1,/,/,0%,/,/,/
Cc1cc2oc(=O)cc(CN(C)Cc3cccc(F)c3)c2cc1C,1%,12,2%,11µM*,2%,16%
CC[C@@H]([C@H](C)O)n1ncn(-c2ccc(N3CCN(c4ccc(OCC5CO[C@@](Cn6cncn6)(c6ccc(F)cc6F)C5)cc4)CC3)cc2)c1=O (stereo partly drawn),/,/,3%,/,/,/
CCOc1cc(-c2ccc3c(c2)OCO3)cc(=[O+]CC)c2c(C)oc(C)c12,/,/,/,0%,/,/
